High-throughput results (PubChem)
DT40 TDP1 CPT: qHTS for Inhibitors of human tyrosyl-DNA phosphodiesterase 1 (TDP1): qHTS in cells in presence of CPT; AID 686979, 2013; hit rate 12% among 420,000; Potency, µM (highest dose often 46.2 µM), for inactives: at the highest dose activity change, negative = growth inhibition, actives largely listed as inhibitors; chicken DT40 Tdp1-/-;hTDP1 cells + 20 nM CPT, ATP luminescence, 48 h; also: nearly all actives have a fitted effect of over 55% in size
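Chicken DT40 Tdp1-/- cells complemented with human TDP1, 400 cells/well, exposed to compounds plus 20 nM camptothecin for at least 48 h at 37 C; viability read as ATP content by CellTiter-Glo luminescence.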
KB-3-1 cytotox: qHTS assay for MDR1-selective chemotherapeutics: Primary screen using the parental adenocarcinoma cell KB-3-1; KB-3-1 viability, CellTiter-Glo ATP luminescence, 72 h; Potency, µM (series often up to 46.1 µM), usual class: cytotoxic; hit rate 1.4% among 400,000; AID 1347075, 2019; also: nearly all actives have a fitted effect of over 60% in size
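72 h, 37 °C compound treatment of KB-3-1 parental cells; CellTiter-Glo added, 10 min, luminescence read. Data corrected against DMSO-only plates and normalized before curve fitting.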
KB-V1 MDR tox: qHTS assay for MDR1-selective chemotherapeutics: Primary screen using the drug-selected MDR subline cells KB-V1 | KB-V1 MDR cells viability, CellTiter-Glo, 72 h | Potency, µM (doses to about 46.1 µM), usual class: cytotoxic | hit rate 3.4% among 400,000 | AID 1347076, 2019; also: nearly all actives have a fitted effect of over 60% in size
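qHTS viability screen in drug-selected KB-V1 MDR cells: 72 h compound treatment at 37 degrees C, ATP luminescence end point.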
DT40 TDP1 no CPT: qHTS for Inhibitors of human tyrosyl-DNA phosphodiesterase 1 (TDP1): qHTS in cells in absence of CPT; DT40 Tdp1-/- hTDP1 cells, no CPT, ATP luminescence, 48 h; Potency, µM (highest dose often 46.2 µM), inactives show top-dose activity change, negative = growth inhibition, actives largely listed as inhibitors; hit rate 15% among 420,000; AID 686978, 2013; also: nearly all actives have a fitted effect of over 55% in size
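Seeded 400 DT40-hTDP1 cells/well (vehicle DMSO, no 20 nM CPT); pinned compounds; ≥48 hr at 37 °C; CellTiter-Glo luminescence as viability measure.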
HT1080 IDH1KD tx: qHTS for induction of synthetic lethality in tumor cells producing 2HG: qHTS for the HT-1080-IDH1KD cell line; Potency, µM (series often up to 46.1 µM), for inactives: at the top dose activity, negative = toxicity, usual class: cytotoxic; HT-1080 IDH1 knockdown viability, ATP luminescence, 48 h; AID 686971, 2013; hit rate 2% among 360,000;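 also: 0% = DMSO wells and -100% = cell-free medium wells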
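HT-1080-IDH1KD cells (IDH1 knocked down), 750/well in RPMI with 5% FBS, treated with compound 48 h at 37 degrees C. Viability by CellTiter-Glo luminescence, normalised to DMSO and no-cell wells; concentration-response curves classed.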
HT1080NT lethal: qHTS for induction of synthetic lethality in tumor cells producing 2HG: qHTS for the HT-1080-NT fibrosarcoma cell line. HT-1080-NT fibrosarcoma viability, CellTiter-Glo ATP luminescence, 48 h. Potency, µM (highest dose often 46.1 µM), for inactives: top-dose activity, negative = less viability, actives largely listed as cytotoxic. hit rate 1.6% among 360,000. AID 686970, 2013;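 also: NT is the 2HG producing partner of a matched IDH1 knockdown line; 0% = DMSO-treated cells and -100% = media-only wells without cells; nearly all actives have a fitted effect of over 55% in size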
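HT-1080-NT; 750 cells/well; 5% FBS RPMI; 48 h compound, 37 degrees C; CellTiter-Glo luminescence; curve fitting and curve-class assignment.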
* hit, by the source's call; i = inactive; ? = inconclusive; . = no result given. A selection: hits, their analogues and other compounds. The true share with any hit is near 19%. Calls follow the shape of the dose curve; as a rule, active = well fitted curve in the direction sought with a large enough effect; inconclusive = small, poorly fitted or top-dose-only effect, or another doubt; inactive = no such curve, though single readings can be large; an effect the other way counts as inactive or inconclusive. Unless noted, % is scaled to controls: 0 for no effect and ±100 for the full control effect; potency is read from the fitted curve at half-maximal effect.

SMILES	DT40 TDP1 CPT	KB-3-1 cytotox	KB-V1 MDR tox	DT40 TDP1 no CPT	HT1080 IDH1KD tx	HT1080NT lethal
CCCSS/C(CCO)=C(\C)N(C=O)Cc1cnc(C)nc1N	5.3µM*	.	.	3µM*	.	.
CCC(=O)NC(Nc1sc2c(c1C(=O)OC)CCC2)C(Cl)(Cl)Cl (stereo unspecified)	15µM*	?	23µM*	15µM*	1%	1%
Cc1ccc(C)c(N=Cc2cc3c(cc2[N+](=O)[O-])OCO3)c1	?	i	i	?	3%	-2%
O=C1CN(C(=O)NCC(=O)N2CCCC2)c2ccccc2N1	8%	i	i	-26%	0%	10%
C=CCn1c(=O)/c(=C/c2ccc(Cl)cc2)s/c1=C(/C#N)c1nnc2n1CCCCC2	?	i	i	?	9%	0%
O=C1OC(c2cccc([N+](=O)[O-])c2)C2(CCCC2)C(=O)C12CCCCC2 (stereo unspecified)	23µM*	i	?	?	16µM*	?
CC(C)(C)NC(=O)C1c2ccccc2OCC(=O)N1CCCN1CCOCC1 (stereo unspecified)	5%	i	i	2%	8%	23%
COc1ccc(C(=O)c2oc3ccccc3c2NC(=O)c2cc(=O)c3ccc(C)cc3o2)cc1Cl	0%	i	i	-4%	.	.
CCN(CC)CCNC(=O)c1ccc2c(c1NCCO)C(=O)c1ccccc1C2=O	16µM*	?	7.3µM*	15µM*	?	?
CCc1ccccc1NC(=O)CN1CCN(CC(=O)Nc2ccc(-c3ccccc3)cc2)CC1	?	i	?	16µM*	5%	16%
Cn1c2ccccc2c(=O)c2ccc(-c3ccc4c(c3)OCO4)cc21	?	?	?	13µM*	-16%	-18%
Cn1c(OCc2cccnc2)nc2c1c(=O)n(Cc1ccc(Cl)cc1)c(=O)n2C	12µM*	i	?	18µM*	-7%	2%
Cc1ccc(Cn2c(NCCc3ccccc3)nc3c2c(=O)n(C)c(=O)n3C)cc1	6.5µM*	?	?	8.2µM*	12%	-5%
Cc1oc(-c2cccc(Cl)c2)nc1CN1CCC(C(=O)NCc2ccc(F)cc2)CC1	?	i	i	15µM*	.	.
CCC(C)(C)n1nnnc1C(c1ccc(C)cc1)N1CCN(Cc2ccc3c(c2)OCO3)CC1 (stereo unspecified)	1%	?	?	?	-1%	0%
Cc1cc(C)c2cc(C(=O)N3CCC(C(=O)c4ccc(F)cc4)CC3)[nH]c2c1	?	i	i	21µM*	?	?
CS(=O)(=O)N1CCN(c2ccc(NC(=S)NC(=O)c3cccs3)cc2)CC1	-9%	i	i	14%	2%	0%
COc1ccc(-c2c3c(=O)n(C)c(=O)n(C)c3c3c(-c4ccccc4)nc4ccccc4n23)cc1	-3%	i	i	2.3µM*	.	.
CCc1ccc(NC(=O)Cn2c(=O)n(CCCCC(=O)NCCc3ccccc3)c(=O)c3ccccc32)cc1	-12%	i	?	-12%	.	.
Cc1ccc(-n2c(-c3cccc(C)c3)n[nH]c2=S)cc1	-13%	i	i	?	10µM*	?
COc1ccc(S(=O)(=O)Nc2ccc3c(c2)C(=O)N([C@H](C)CO)C[C@H](C)[C@@H](CN(C)S(=O)(=O)c2ccccc2)O3)cc1	21µM*	i	i	?	-3%	0%
O=C(COc1ncnc2c(Cl)cc(Cl)cc12)Nc1cc([N+](=O)[O-])ccc1Cl	-1%	i	i	-7%	8%	-1%
COc1ccc(-c2cc(C(=O)Nc3cc(OC)c(OC)c(OC)c3)[nH]n2)c(C)c1	23µM*	?	i	12µM*	15%	?
Cc1ccc(-c2ccc(CCC(=O)O)n2-c2cccc(C)c2C)cc1	-15%	i	?	-20%	.	.
Cc1ccnc(NC(=O)c2cccc(S(=O)(=O)N3CCCc4ccccc43)c2)c1	21µM*	?	i	21µM*	-4%	-5%
SMILES	DT40 TDP1 CPT	KB-3-1 cytotox	KB-V1 MDR tox	DT40 TDP1 no CPT	HT1080 IDH1KD tx	HT1080NT lethal
COc1ccc2[nH]c3c(c2c1)CCN1C(=O)N([C@@H](C)C(=O)NC2CCN(Cc4ccccc4)CC2)C(=O)[C@]31C	16µM*	i	?	16µM*	-17%	-5%
CSc1ccccc1NC(=O)CN(C)Cc1c(O)ccc2ccccc12	?	i	i	23µM*	1%	-2%
CS(=O)(=O)N1CCN(C(=O)C(Sc2ccccc2)c2ccccc2)CC1 (stereo unspecified)	-28%	i	i	-26%	-10%	15%
Cc1c(/C=N/NC(=O)C2(O)c3ccccc3-c3ccccc32)cnn1C	-20%	i	i	-15%	17%	2%
Cn1c(CO)cnc1S(=O)(=O)Cc1c(Cl)cccc1Cl	?	i	i	18%	4%	3%
CN(Cc1ccco1)C(=O)C1CCC(=O)N(CCc2cccc(F)c2)C1 (stereo unspecified)	?	i	i	?	-4%	-6%
CCn1c(SC(=O)NC2CCCCC2)nnc1-c1cccs1	21µM*	?	?	23µM*	0%	-2%
Cc1ccc(N2CCN(S(=O)(=O)c3ccc4oc(=O)ccc4c3)CC2)c(C)c1	16µM*	i	i	?	?	-1%
Cc1ccc(C(=O)N/N=C/c2ccc([N+](=O)[O-])s2)cc1	8.2µM*	i	?	7.3µM*	?	?
Clc1ccc(CN2CCN(c3ncnc4sc5c(c34)CCCC5)CC2)cc1Cl	21µM*	i	?	23µM*	.	.
N#CC1=C(N)Oc2c(ccc3ccccc23)C1c1cccs1 (stereo unspecified)	0.56µM*	0.89µM*	5µM*	0.63µM*	1.3µM*	2µM*
COc1ccc(CN2CCC(C(=O)NC(c3ccc4c(c3)OCO4)c3ccccn3)CC2)cc1 (stereo unspecified)	4%	i	i	-16%	-15%	4%
CC1(C)Cc2ccccc2/C(=C/C(=O)N2CCCCCC2)N1	16µM*	i	i	26µM*	?	-27%
CCOc1ccc(-c2nnc(Nc3ccc(OC)c(C(=O)N4CCCCC4)c3)c3ccccc23)cc1	?	?	?	16µM*	?	?
O=C(CSc1nnc2scc(-c3ccc(Cl)cc3)n12)Nc1ccc(F)cc1	-8%	i	i	-20%	.	.
COc1ccc(OC)c(CN2C(=O)CN(S(C)(=O)=O)CC2(C)C(=O)NCc2ccccc2)c1 (stereo unspecified)	13%	i	i	2%	12%	11%
